# In PubChem BioAssay AID624354 (Sanford-Burnham Center for Chemical Genomics, 2012):
# The whole screen tested about 360,000 compounds, of which about 3,800 (1.1%) were called active.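 How the source made its calls: active means compounds causing at least 50% loss of cell viability in the single-dose screen, relative to plate controls; inactive means the rest.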 Many of the other results were omitted from the sample, so actives are more common in it than they were.
# Experiment: viability loss with TRAIL in NB7+C8 cells, primary screen, TRAIL sensitizer project, cell-based, ATPlite luminescence (AID 624354)
# Conditions: at 10 µM, hits give high values
row,SMILES,"inhibition (viability loss, TRAIL sensitization)"
1,Cc1ccc(-c2nc(-c3cccnc3)sc2CC(=O)Nc2ccc(C)c(Cl)c2)cc1,18.7% (inactive)
2,COc1ccc(C(=O)/C=C/Nc2ccccn2)cc1,73.3% (active)
3,CN(C)c1cccc(NC(=O)c2ccc(-c3ccc(F)c(F)c3)c3ccoc23)c1,20.1% (inactive)
4,COC(=O)c1cc(NS(=O)(=O)c2ccc3c(c2)c(=O)n(C)c(=O)n3C)cc(C(=O)OC)c1,15.9% (inactive)
5,Cc1ccc(S(=O)(=O)/N=C(\CN2CCOCC2)N2CCOCC2)cc1,-0.117% (inactive)
6,N#CCCN(C(=O)Nc1ccc(Cl)c(Cl)c1)C1CCCCC1,7.87% (inactive)
7,COc1ccc(C(=O)NC(C)c2nccs2)cc1OC1CCN(C(C)C)CC1 (stereo unspecified),-24.4% (inactive)
8,O=C(NCCc1ccccn1)c1cc(-c2ccc(Cl)cc2)nc2ccccc12,7.97% (inactive)
9,CC1(C(=O)NS(=O)(=O)Cc2cccc(Cl)c2)CCN1C(=O)Cc1ccc(Cl)cc1Cl (stereo unspecified),-0.832% (inactive)
10,COc1ccc(/C=N/NC(=O)Cn2cc(C(F)(F)F)ccc2=O)cc1,-0.17% (inactive)
11,CCOc1ccc(C(C)=O)cc1CSc1nnc(-c2ccncc2)n1CCOC,-21.1% (inactive)
12,CC(C)COc1ccc(C(=O)NNC(=O)CCC(=O)c2cccs2)cc1,-0.727% (inactive)
13,COc1cc(C)c(CN2CCN(C(=O)CCC(=O)c3ccc(C)s3)CC2)cc1OC,16.8% (inactive)
14,Cc1ccc(S(=O)(=O)N[C@H]2CCC[C@@H]2O)cc1,1.92% (inactive)
15,CNC(=S)N1N=C(c2ccccc2)CC1c1ccc(Br)cc1 (stereo unspecified),79.2% (active)
16,S=c1[nH]nc(/C=C/c2ccccc2)o1,0.666% (inactive)
17,COc1ccc(C(C)(O)c2nc(-c3cc(F)cc(F)c3)cs2)cc1 (stereo unspecified),21% (inactive)
18,COc1ccc(CCNC(=O)CSc2nc(-c3ccc(OC)c(OC)c3)ccc2C#N)cc1,28% (inactive)
19,CC(C)(C)c1nc2ccccc2c(=O)n1N1C(=O)c2ccccc2C1=O,11.4% (inactive)
20,CCOC(=O)/C(=C\c1ccc([N+](=O)[O-])cc1)C(=O)c1cc(C(C)=O)c(Nc2ccccc2)s1,85.2% (active)
21,CCN(CC(=O)NC1CCS(=O)(=O)C1)c1nc(-c2cccnc2)nc2ccccc12 (stereo unspecified),11.4% (inactive)
22,Cc1noc(C)c1NC(=O)N(C)C[C@@H]1Oc2cc(Br)ccc2S(=O)(=O)N([C@@H](C)CO)C[C@H]1C,8.07% (inactive)
23,CC(C)C(NC(=O)C1CCC(C(C)(C)C)CC1)C(=O)NCCCN1CCCCC1 (stereo unspecified),8.66% (inactive)

row,SMILES,"inhibition (viability loss, TRAIL sensitization)"
1,Cc1ccc([N+](=O)[O-])cc1S(=O)(=O)N1CCCN(C)CC1,1.18% (inactive)
2,Cc1ccc(N(Cc2cc(=O)[nH]c3ccccc23)C(=O)CCl)cc1,92.9% (active)
3,O=C(Nc1ccc(NC(=O)c2cccs2)cn1)c1ccco1,63% (active)
4,CCOc1ccc(NC(=O)CCCCCN2C(=O)[C@@H]3Cc4ccccc4CN3C2=O)cc1,9.4% (inactive)
5,O=C(NCCCN1CCN(c2ccccc2F)CC1)C1CCC(=O)N1C1CCCCC1 (stereo unspecified),0.0726% (inactive)
6,COc1cc(OC)cc(-c2cc3ccc(F)cc3cn2)c1,60% (active)
7,Cc1c(C(=O)NCCN(C)C)oc2ccc(S(=O)(=O)N3CCCC3)cc12,-7.61% (inactive)
8,Cc1ccc2nc(-c3ccncc3)cc(C(=O)Nc3ccc(OC(F)F)cc3)c2c1,14.5% (inactive)
9,COc1ccc(S(=O)(=O)N2CN(CCc3ccc(OC)c(OC)c3)c3nc4ccccc4nc32)cc1,5.09% (inactive)
10,Cn1c(N)c(C(=O)COC(=O)/C=C/c2ccc(OC(F)F)cc2)c(=O)n(C)c1=O,-6.75% (inactive)
11,CC(C)NC(=O)N1CCN(c2ccncc2S(=O)(=O)N2CCCCC2)CC1,-3.19% (inactive)
12,CC(=O)C[C@H](O)CC(=O)[C@@H]1OC(=O)[C@@H](C)C/C=C\Cc2ccccc21,-3.79% (inactive)
13,CCOC(=O)N1CCN(S(=O)(=O)c2ccc(C(=O)Nc3ccc(F)cc3F)cc2)CC1,4.58% (inactive)
14,CC1CCN(C(=O)c2cccc(S(=O)(=O)N3CCCc4ccccc43)c2)CC1,9.56% (inactive)
15,COCCNC(=O)c1ccccc1-c1nc(-c2ccccc2Cl)no1,4.78% (inactive)
16,O=C(/C=C/c1ccc2c(c1)OCCO2)c1ccc(O)cc1,58.1% (active)
17,C[C@H]1NS(=O)(=O)c2cc(Cl)ccc2O[C@@H]1c1ccccc1,11.6% (inactive)
18,CC1COc2ccccc2N1C(=O)c1ccc(F)cc1 (stereo unspecified),-8.83% (inactive)
19,CN(C)CCCn1c(N)c(C#N)c2nc(C#N)c(C#N)nc21,-10.7% (inactive)
20,O=C(CN(C(=O)c1csnn1)c1cccc(F)c1)NCc1ccc(F)cc1,-4.16% (inactive)
21,Cc1ccc(C(=O)COC(=O)c2cccc(N3C(=O)c4c(C)nc5ccccc5c4C3=O)c2)cc1C,60.1% (active)
22,COCCn1c(SCC(=O)Nc2nc(C)cs2)nnc1C(C)C,-5.23% (inactive)
23,CN(C)CCNC(=O)c1cccc(-c2cnc3c(NC=O)cc(-c4cccc(C(F)(F)F)c4)cn23)c1,59.1% (active)
